Assay [1] in a line: NCI Yeast Anticancer Drug Screen. Data for the rad50 strain (AID 155).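 Further: 0% = growth of vehicle-only cultures of the same strain.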 Conditions: S. cerevisiae rad50 strain growth inhibition, active compounds read high. The procedure, abridged: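 Vehicle-treated cultures provide the reference for the growth inhibition reported for compound-exposed, repair-deficient yeast.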
A short description of assay [2]: NCI Yeast Anticancer Drug Screen. Data for the mec2-1 strain (AID 157). Conditions: S. cerevisiae mec2-1 strain, active compounds read high. The procedure, abridged: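 Each compound was tested on mec2-1 yeast, a strain altered in DNA damage repair or cell cycle control. Growth inhibition is reported relative to vehicle.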
A short description of assay [3]: NCI Yeast Anticancer Drug Screen. Data for the sgs1 mgt1 strain (AID 161).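 Further: 0% = growth of cultures given vehicle only.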 Conditions: S. cerevisiae sgs1 mgt1 strain, active compounds read high. Summed up:
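Inhibition of yeast growth, normalised to vehicle-treated controls, is reported for a strain bearing genetic alterations in DNA damage repair.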

Assay [4] in a line: NCI Yeast Anticancer Drug Screen. Data for the cln2 rad14 strain (AID 165).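 Further: 0% = growth equal to vehicle treated cultures.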 Particulars: S. cerevisiae cln2 rad14 strain, active compounds read high. Summed up:
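Test compounds were added to cln2 rad14 yeast cultures; inhibition of growth was then determined by comparison with vehicle treatment.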

A short description of assay [5]: NCI Yeast Anticancer Drug Screen. Data for the bub3 strain (AID 167). Conditions: S. cerevisiae bub3 mutant strain, active compounds read high. The procedure, abridged:
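Mutant yeast screening strain plus compound; vehicle-treated cultures serve as the 0% inhibition reference.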

Assay [6] can be described thus: NCI Yeast Anticancer Drug Screen. Data for the mlh1 rad18 strain (AID 175). Conditions: S. cerevisiae mlh1 rad18 strain growth inhibition, active compounds read high. Summed up: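 Inhibition values reflect reduced growth of mutant yeast versus vehicle-treated controls following compound exposure; the mutations affect DNA damage repair.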
Setting [7] is: at 5.0 µM (retest, dose inferred, filed as 0.5).
The mark [8] stands for this setting: at 50.0 µM (retest, dose inferred, filed as 5.0).

Compounds without any hit were thinned out: in the full panel of roughly 79,000, 15% have a hit. Values without a mark were called inactive. Activity calls are given as the source filed them. No stated cut-off is given here; in the data, active means growth inhibition above about 70%; inactive means the rest.

For `CCOC1=C(NC(C)=O)C(=O)c2ccccc2C1=O`, the growth inhibition in assay [1] (setting [7]) is 5%; in assay [1] (setting [8]) it was 97% (active); in assay [1] (at 50.0 µM), 99% (active); in assay [2] (setting [7]), -7%; in assay [2] (setting [8]), 97% (active); in assay [2] (at 50.0 µM) it was 85.9% (active). In addition, the growth inhibition is -2% in assay [3] (setting [7]); 98% (active) in assay [3] (setting [8]); 97.3% (active) in assay [3] (at 50.0 µM); 60% in assay [4] (setting [7]); 97% (active) in assay [4] (setting [8]); 83.3% (active) in assay [4] (at 50.0 µM). Besides, the growth inhibition is 8% in assay [5] (setting [7]); 97% (active) in assay [5] (setting [8]); 94.7% (active) in assay [5] (at 50.0 µM); 2% in assay [6] (setting [7]); 98% (active) in assay [6] (setting [8]); 97.7% (active) in assay [6] (at 50.0 µM).
As to `[N-]=[N+]=Nc1c(Cc2ccccc2)c(=O)oc2ccccc12`, the growth inhibition in assay [1] (setting [7]) is 15%; in assay [1] (setting [8]), 73% (active); in assay [1] (at 50.0 µM), 65.3%; in assay [2] (setting [7]), -8%; in assay [2] (setting [8]), 58%; in assay [2] (at 50.0 µM), 73.9% (active). The growth inhibition in assay [3] (setting [7]) was 3%; in assay [3] (setting [8]), 73% (active); in assay [3] (at 50.0 µM), 75.7% (active); in assay [4] (setting [7]), 11%; in assay [4] (setting [8]), 35%; in assay [4] (at 50.0 µM), 58.8%. Besides, the growth inhibition in assay [5] (setting [7]) was -17%; in assay [5] (setting [8]), 87% (active); in assay [5] (at 50.0 µM) it was 77.7% (active); in assay [6] (setting [7]), -3%; in assay [6] (setting [8]) it was 82% (active); in assay [6] (at 50.0 µM) it was 66.9%.
Regarding `OC1C2COc3nc4ccccc4n3C(O2)C1O` (stereo not given), the growth inhibition in assay [1] (setting [7]) was -153%; in assay [1] (setting [8]) it was -165%; in assay [1] (at 50.0 µM), -7.3%; in assay [2] (setting [7]), -54%; in assay [2] (setting [8]) it was -57%; in assay [2] (at 50.0 µM) it was 5.4%. In addition, the growth inhibition in assay [3] (setting [7]) is -58%; in assay [3] (setting [8]), -70%; in assay [3] (at 50.0 µM) it was -10.4%; in assay [4] (setting [7]), -60%; in assay [4] (setting [8]), -56%; in assay [4] (at 50.0 µM) it was 33.6%. The growth inhibition in assay [5] (setting [7]) is -69%; in assay [5] (setting [8]), -84%; in assay [5] (at 50.0 µM), -14.9%; in assay [6] (setting [7]), -117%; in assay [6] (setting [8]), -118%; in assay [6] (at 50.0 µM), -7.05%.
For `Cc1ccccc1N1CCN(c2c3c(nc4ccccc24)CCCCC3)CC1`, the growth inhibition in assay [1] (setting [7]) was -4%; in assay [1] (setting [8]), 94% (active); in assay [1] (at 50.0 µM), 97.2% (active); in assay [2] (setting [7]) it was 7%; in assay [2] (setting [8]) it was 94% (active); in assay [2] (at 50.0 µM), 97% (active). In addition, the growth inhibition in assay [3] (setting [7]) is 7%; in assay [3] (setting [8]), 95% (active); in assay [3] (at 50.0 µM) it was 97.2% (active); in assay [4] (setting [7]), -3%; in assay [4] (setting [8]) it was 95% (active); in assay [4] (at 50.0 µM), 96.4% (active). Also, the growth inhibition in assay [5] (setting [7]) is -9%; in assay [5] (setting [8]) it was 95% (active); in assay [5] (at 50.0 µM), 97.5% (active); in assay [6] (setting [7]), -4%; in assay [6] (setting [8]), 94% (active); in assay [6] (at 50.0 µM) it was 96.5% (active).
As to `C[N+](C)(C)CCC(=O)c1ccco1`, the growth inhibition is 7% in assay [1] (setting [7]); 99% (active) in assay [1] (setting [8]); 99.5% (active) in assay [1] (at 50.0 µM); 16% in assay [2] (setting [7]); 100% (active) in assay [2] (setting [8]); 99.7% (active) in assay [2] (at 50.0 µM). For the same compound, the growth inhibition is 10% in assay [3] (setting [7]); 99% (active) in assay [3] (setting [8]); 99.5% (active) in assay [3] (at 50.0 µM); 8% in assay [4] (setting [7]); 99% (active) in assay [4] (setting [8]); 96% (active) in assay [4] (at 50.0 µM). Further, the growth inhibition in assay [5] (setting [7]) was 7%; in assay [5] (setting [8]), 99% (active); in assay [5] (at 50.0 µM) it was 99.7% (active); in assay [6] (setting [7]), 4%; in assay [6] (setting [8]), 99% (active); in assay [6] (at 50.0 µM), 99.2% (active).
As for `O=C(O)c1ccc2c3c(ncnc13)-c1ccccc1C2=O`, the growth inhibition in assay [1] (setting [7]) is 22%; in assay [1] (setting [8]), 96% (active); in assay [1] (at 50.0 µM), 62%; in assay [2] (setting [7]), 43%; in assay [2] (setting [8]) it was 98% (active); in assay [2] (at 50.0 µM), 45%. Moreover, the growth inhibition was 10% in assay [3] (setting [7]); 86% (active) in assay [3] (setting [8]); 61% in assay [3] (at 50.0 µM); 36% in assay [4] (setting [7]); 88% (active) in assay [4] (setting [8]); 34.5% in assay [4] (at 50.0 µM). Also, the growth inhibition in assay [5] (setting [7]) was 36%; in assay [5] (setting [8]), 90% (active); in assay [5] (at 50.0 µM) it was 55.5%; in assay [6] (setting [7]), 28%; in assay [6] (setting [8]), 98% (active); in assay [6] (at 50.0 µM), 74.6% (active).
Regarding `COC(=O)[C@@]12OC[C@]34[C@H]([C@@H](O)[C@@H]1O)[C@@]1(C)[C@H](O)C(=O)C=C(C)[C@@H]1C[C@H]3OC(=O)C(OC(C)=O)[C@@H]24` (stereo not given in full), the growth inhibition was 36% in assay [1] (setting [7]); 98% (active) in assay [1] (setting [8]); 91% (active) in assay [1] (at 50.0 µM); 35% in assay [2] (setting [7]); 98% (active) in assay [2] (setting [8]); 89.3% (active) in assay [2] (at 50.0 µM). The growth inhibition was 30% in assay [3] (setting [7]); 98% (active) in assay [3] (setting [8]); 87.8% (active) in assay [3] (at 50.0 µM); 43% in assay [4] (setting [7]); 99% (active) in assay [4] (setting [8]); 90.5% (active) in assay [4] (at 50.0 µM). Besides, the growth inhibition in assay [5] (setting [7]) was 19%; in assay [5] (setting [8]), 98% (active); in assay [5] (at 50.0 µM) it was 90.5% (active); in assay [6] (setting [7]), 34%; in assay [6] (setting [8]), 99% (active); in assay [6] (at 50.0 µM), 90.8% (active).
As to `Oc1c(Cl)cc(Cl)c2cccnc12`, the growth inhibition in assay [1] (setting [7]) is 56%; in assay [1] (setting [8]), 96% (active); in assay [1] (at 50.0 µM), 98.8% (active); in assay [2] (setting [7]), 31%; in assay [2] (setting [8]) it was 98% (active); in assay [2] (at 50.0 µM), 99.2% (active). In addition, the growth inhibition was 21% in assay [3] (setting [7]); 99% (active) in assay [3] (setting [8]); 97.7% (active) in assay [3] (at 50.0 µM); 27% in assay [4] (setting [7]); 98% (active) in assay [4] (setting [8]); 98.2% (active) in assay [4] (at 50.0 µM). The growth inhibition in assay [5] (setting [7]) was 64%; in assay [5] (setting [8]), 97% (active); in assay [5] (at 50.0 µM) it was 98.5% (active); in assay [6] (setting [7]), 43%; in assay [6] (setting [8]), 98% (active); in assay [6] (at 50.0 µM) it was 99% (active).
For the compound `CCOC(=O)C1SC(=Nc2ccc(Cl)cc2)N=C1C` (stereo not given), the growth inhibition in assay [1] (setting [7]) was 14%; in assay [1] (setting [8]), 56%; in assay [1] (at 50.0 µM), 88.8% (active); in assay [2] (setting [7]) it was 27%; in assay [2] (setting [8]), 37%; in assay [2] (at 50.0 µM) it was 91.7% (active). The growth inhibition is 26% in assay [3] (setting [7]); 71% (active) in assay [3] (setting [8]); 89.8% (active) in assay [3] (at 50.0 µM); 11% in assay [4] (setting [7]); 66% in assay [4] (setting [8]); 90% (active) in assay [4] (at 50.0 µM). Also, the growth inhibition is 19% in assay [5] (setting [7]); 69% in assay [5] (setting [8]); 88.8% (active) in assay [5] (at 50.0 µM); 34% in assay [6] (setting [7]); 66% in assay [6] (setting [8]); 89.6% (active) in assay [6] (at 50.0 µM).
Regarding `Cc1cccc(C[P+](c2ccccc2)(c2ccccc2)c2ccccc2)c1`, the growth inhibition was 76% (active) in assay [1] (setting [7]); 97% (active) in assay [1] (setting [8]); 90.3% (active) in assay [1] (at 50.0 µM); 67% in assay [2] (setting [7]); 99% (active) in assay [2] (setting [8]); 93.1% (active) in assay [2] (at 50.0 µM). The growth inhibition in assay [3] (setting [7]) is 58%; in assay [3] (setting [8]), 99% (active); in assay [3] (at 50.0 µM) it was 93.3% (active); in assay [4] (setting [7]) it was 32%; in assay [4] (setting [8]), 98% (active); in assay [4] (at 50.0 µM), 91.9% (active). Moreover, the growth inhibition in assay [5] (setting [7]) is 71% (active); in assay [5] (setting [8]), 99% (active); in assay [5] (at 50.0 µM) it was 92.2% (active); in assay [6] (setting [7]), 76% (active); in assay [6] (setting [8]), 98% (active); in assay [6] (at 50.0 µM), 90.3% (active).

These data come from PubChem BioAssay (NCI).
